# KDM5B inh = blocks human KDM5B histone demethylase activity; Q9UGL1; KDM5B demethylase, FDH-coupled NADH fluorescence (FDH is formaldehyde dehydrogenase); Potency, µM (doses to about 57.7 µM), usual class: inhibitors; hit rate 2.6% among 220,000; AID 1347165; active = well fitted inhibition curve with a large enough effect; note: 0% is about no effect; nearly all actives have a fitted effect of over 70% in size
#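 Here, H3K4me3 peptide (12.5 µM in substrate mix) is demethylated by KDM5BΔAP, 200 nM final, after 10 min compound exposure. Formaldehyde product is coupled through FDH (0.25 U/mL in mix) to NADH fluorescence; 30-min ΔRFU feeds dose-response curves.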
# Starred values were filed as active, the others as inactive; i = inactive; ! = not active in a repeat. The full list was thinned out, with hits kept by preference. Potency is the fitted concentration of half-maximal effect.
SMILES,KDM5B inh
CCCCN(C)C(=O)C1CCCN(c2ncnc3onc(C)c23)C1 (centres undefined),i
C/C(=N/Nc1ccc(S(N)(=O)=O)cc1[N+](=O)[O-])c1ccccc1Cl,i
Cc1ccc(C(=O)N[C@@H]2CN(c3ccncn3)C[C@H]2CN(C)C)cn1,i
O=c1c2cc(-c3cccs3)nn2ccn1CC(O)c1cccc(Cl)c1 (centres undefined),20µM*
CCCCCC1CCC(c2ccc(C(=O)CCN(C)C)cc2)CC1 (centres undefined),i
Cc1sc2nc(C(C)Sc3nnnn3C3CCCC3)[nH]c(=O)c2c1C (centres undefined),i
CC(C)C[C@@H]1N[C@H](C(=O)NCCN(C)C)Cc2cn(CC3CC3)c3cccc1c23,28µM*
COC(=O)CNC(=O)c1cc(-c2ccccn2)nc2ccccc12,i
COC[C@H]1C[C@@H](NC(=O)C2CCOCC2)[C@H](O)[C@@H]1O,i
COc1ccc(S(=O)(=O)N2C[C@@H]3C[C@H](C2)c2ccc(-c4ccc(OC(F)(F)F)cc4)c(=O)n2C3)cc1,28µM*
CCn1nc(C)c(-c2cc(C(=O)N3CCc4nc5cc(-c6ccccc6)[nH]n5c(=O)c4C3)no2)c1C,i
CCOc1ccccc1NC(=O)c1cc2c(=O)n3ccccc3nc2n1C,i
COc1cccc(N2CCN(Cc3nc(N)nc(Nc4ccccc4C)n3)CC2)c1,i
CCn1c(SCC(=O)Nc2cccc(C(F)(F)F)c2)nnc1-c1cc2ccccc2o1,i
CCN(CCO)C(=O)CCOc1ccccc1,i
O=S(=O)(Nc1cccc(-c2nnnn2C2CC2)c1)c1ccccc1F,i
COc1ccccc1CC(=O)NC1CCN(c2cc(-c3ccccc3)[nH]n2)C1 (centres undefined),16µM*
COc1ccc(-c2ccccc2NC(=O)C2CCCN(Cc3c(O)cccc3OC)C2)cc1 (centres undefined),i
CC1=C[C@@H](CNCCN(C)C)[C@H](C(C)C)C[C@H]1Cc1nnc(-c2ccc(C)cc2)o1,i
CCCc1noc(-c2nc(-c3ccc(OC)c(OC)c3)no2)n1,i
O=C1N(Cc2ccccn2)C[C@H]2CN(Cc3ccc(C(F)(F)F)cc3)CCN12,i
CCCC(C)NC(=O)Cc1c(C)[nH]c2ccc(F)cc12 (centres undefined),i
CN1CC(=O)N(C2CCNC2)Cc2c(NCC3CC3)ncnc21 (centres undefined),89µM*
Cc1cnc(NC(=O)C(C)(C)Oc2ccc(Cl)cc2)s1,i
CC(C)(C)c1nnc([C@H]2CCN(Cc3cnc4ccccc4c3)C2)o1,35µM*
SMILES,KDM5B inh
O=C(c1nc(-c2ccc(F)cc2)c2cnccn12)N1CCOCC1,40µM*
CCN(CC)c1ccc(NC(=O)CCCn2cnc3c2c(=O)n(C)c(=O)n3C)cc1,i
COCC(=O)NC[C@H]1CCN(Cc2ccc(Cl)cc2)C[C@H]1N(C)C,i
C#CCN(C)C(=O)C[C@@H]1c2nc(NC(=O)CCCCC)sc2C[C@@H]2[C@](C)(CO)[C@H](O)CC[C@]21C,i
NS(=O)(=O)c1ccc(-c2ccc(/C=N/Nc3ccc([N+](=O)[O-])cc3)o2)cc1,i
O=C(/C=C/c1ccc2ccccc2n1)OCC(=O)N(/N=C/c1ccccc1)c1cccc(C(F)(F)F)c1,i
Clc1ccccc1C1(c2ccnc(C3CC3)n2)CCNCC1,i
CCNC(=O)NC[C@@H]1C=C(C)[C@H](CC(=O)NCCN(C)C)C[C@H]1C(C)C,i
C1CCC(c2nc(CCOCC3CC3)no2)NC1 (centres undefined),i
CC1CCc2sc(C(=O)N3CCN(c4ncccn4)CC3)cc2C1 (centres undefined),i
O=C(CCC[C@H]1NC[C@@H]2C[C@H]1CN(Cc1ccccc1)C2)NCc1ccccn1,i
Cc1ccc(N2CC(c3noc(-c4ccsc4)n3)CC2=O)cc1 (centres undefined),i
COc1ccc(OC)c(NS(=O)(=O)c2ccc3c(c2)CCCN3C(=O)C2CCC2)c1,i
O=C(O)CCc1cc2n(n1)CCCN(Cc1cn[nH]c1C(=O)O)C2,i
CCOc1ccccc1NC(=O)C1CCCN1C(=O)C12CC3CC(CC(C3)C1)C2 (centres undefined),i
O=C1CCCCC(Cc2ccccc2)(C(=O)NCc2cccc(F)c2)N1 (centres undefined),i
COc1cccc(-c2cc3c(=O)n(CCNC(=O)c4cc(Cl)ccc4F)ccn3n2)c1,25µM*
Cc1noc2c(N(C)C)cc(-c3cccs3)nc12,i
Cn1nc(C2CCCN(C(=O)Nc3ccc4c(c3)OCCO4)C2)n(C2CCCC2)c1=O (centres undefined),i
COc1ccc([C@@H](NC(=O)c2ccc3cccc(F)c3n2)C2CC(O)C2)cn1 (some centres undefined),22µM*
CN(c1ccccc1)c1ccc(/C=N/Nc2ccc(S(N)(=O)=O)cc2[N+](=O)[O-])cc1,i
CCN(C(=O)CC1COc2ccc(C(=O)N(C)C)cc2N1C)C1CC1 (centres undefined),i
O=C(CCc1c[nH]c2ccccc12)Oc1ccc2ccc(=O)oc2c1,i
O=C(NCCCc1ccccn1)c1ccc2nc(-c3ccc(F)cc3)cn2c1,28µM*
COc1cc(CCC(=O)NCc2ccc3c(c2)OCO3)cc(OC)c1OC,i
SMILES,KDM5B inh
CN1CCC(Cn2ccc3c(N4CCOCC4)nc(-c4cccc5[nH]ncc45)cc32)CC1,i
Cc1ccc(C)c2c(C)c(C(=O)O)oc12,i
CN(Cc1cccc(C(N)=O)c1)C(=O)c1nn(-c2ccccc2)c(=O)c2ccccc12,i
COCc1cc(=O)n(CC(=O)Nc2cccc(F)c2)c(N2CCOCC2)n1,i
COc1ccc(-c2ccnc(N[C@H]3CO[C@H]4[C@@H]3OC[C@H]4OC(=O)Nc3ccc(C(C)=O)cc3)n2)cc1,i
Cc1n[nH]c(C)c1C(NC(=O)c1c(C)c2cccc(C)c2n1C)C(=O)O (centres undefined),i
Cn1nc(C(F)(F)F)c(Br)c1C(=O)Nc1sc2c(c1C(N)=O)CCC2,i
N#C/C(=C\c1ccccc1OCc1ccccc1F)C(=O)Nc1ccccc1C(F)(F)F,i
COc1ccc(S(=O)(=O)Nc2ccc(C)n(CC(=O)Nc3ccccc3)c2=O)cc1,i
CC1=C(C(=O)N2CCOCC2)C(c2cccc(F)c2)NC(=O)N1Cc1ccccc1 (centres undefined),i
Cc1ccccc1S(=O)(=O)N[C@@H](C)C(=O)NCc1cscn1,i
CC(NC(=O)C1CCCN(c2cnc3nccnc3c2)C1)c1cccnc1 (centres undefined),i
Cc1cc(C)cc(C(=O)NCC(=O)N2CCCC2c2ccc(F)cc2)c1 (centres undefined),i
CCC(C)NC(=O)CSc1nc(-c2ccccc2)[nH]c1S(=O)(=O)c1ccc(C)cc1 (centres undefined),i
O=C(Cn1cccc1-c1nc(-c2ccc(F)cc2)no1)NCc1ccccc1Cl,i
CS(=O)(=O)Nc1ccccc1CNC(=O)CC1CCCCC1,i
O=C(NCCCn1ccnc1)c1nc(-c2ccccc2)cc2[nH]ccc12,i
Fc1ccccc1CN1CC[C@H](c2nnc(Cc3ccccc3)o2)C1,i
CNC(=O)Nc1cccn2nc(-c3ccccc3)nc12,25µM*
CC(C)C[C@H](CO)NC(=O)C[C@@H]1c2nc(-c3cccnc3)sc2C[C@@H]2[C@](C)(CO)[C@H](O)CC[C@]21C,32µM*
COc1ccc(C=O)cc1COc1ccccc1C=O,i
Cc1c(-c2ccccc2)nc2ccccc2c1C(=O)N1CCCC1,i

# Screening data deposited in PubChem by National Center for Advancing Translational Sciences (NCATS).
